# Measured values taken from PubChem BioAssay (NCI).
# About 83,000 compounds went through this panel and 20% of them were active in at least one assay; those are over-represented in the sample as a whole.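 Values shown are percent growth following 48 h exposure of cells in 96-well plates to a single concentration of compound; below 10 was considered active.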 A number with no mark means an inactive call. Activity calls are given as the source filed them.
# Columns and labels:
# Assay in all cases: NCI-60 one-dose screen, 48 h (100 = growth as untreated, 0 = no growth, -100 = all killed)
# Conditions in all cases: 10 µM
# NCI-H23 lung = system: NCI-H23 lung
# NCI-H226 lung = system: NCI-H226 lung
# NCI-H322M lung = system: NCI-H322M lung
# HOP-62 NSCLC = system: HOP-62 NSCLC
# NCI-H460 lung = system: NCI-H460 lung
# NCI-H522 lung = system: NCI-H522 lung
# A549/ATCC NSCLC = system: A549/ATCC NSCLC
# 786-0 renal = system: 786-0 renal
# COLO 205 colon = system: COLO 205 colon
# DU-145 prostate = system: DU-145 prostate
SMILES,growth (NCI-H23 lung),growth (NCI-H226 lung),growth (NCI-H322M lung),growth (HOP-62 NSCLC),growth (NCI-H460 lung),growth (NCI-H522 lung),growth (A549/ATCC NSCLC),growth (786-0 renal),growth (COLO 205 colon),growth (DU-145 prostate)
Nc1nc(N)c2c(ccc3nccc32)[nH]1,50%,123%,61%,74.8%,20%,37.9%,2.16% (active),35.8%,71.4%,62.2%
NC(=O)SCC(=O)Nc1ccc(S(N)(=O)=O)cc1,106%,93%,121%,101%,108%,105%,103%,107%,107%,112%
COc1ccc(-c2ccc(-c3ccc(C(=N)N)cn3)o2)cc1,85.1%,78.7%,77.6%,72.1%,82.2%,76.6%,69.5%,91.3%,-41.2% (active),88.6%
C/C(=N\Nc1nc2ccccc2s1)c1ccncn1,42.3%,41.9%,46.2%,41.3%,23.2%,4.38% (active),50.6%,38.3%,7.12% (active),28.3%
CCOC(=O)N1C=CC2C=CC1C1C=CC=CC2N1C(=O)OCC (stereo not given),108%,91%,106%,106%,103%,89.3%,94.8%,105%,117%,112%
COc1ccc2c(c1)C(=O)c1c-2c(OCCN(C)C)nc2cc(OC)c(OC)cc12,53.1%,58%,57.2%,36.1%,36.6%,42.1%,47.8%,79.1%,66.5%,52%
N#CCCN1C/C(=C/c2ccc(Cl)cc2)C(=O)/C(=C/c2ccc(Cl)cc2)C1,-29.9% (active),-56.8% (active),-22.1% (active),-58% (active),-49.9% (active),-82.2% (active),-35.9% (active),-70.5% (active),-84.3% (active),-30.7% (active)
CCOC(=O)C(CSC(c1ccccc1)(c1ccccc1)c1ccccc1)NC(=O)C(CSC(c1ccccc1)(c1ccccc1)c1ccccc1)NC(c1ccccc1)(c1ccccc1)c1ccccc1 (stereo not given),116%,93.5%,101%,101%,106%,99.4%,95.1%,104%,112%,115%
CCCCC/C=C/C(=O)CCc1ccc(O)c(OC)c1,89.2%,87.8%,106%,107%,97.3%,60.8%,82.6%,91.1%,108%,76.9%
N#Cc1ncc(Br)c(NC2CCCCCC2)n1,103%,97.1%,105%,106%,116%,110%,89%,104%,113%,103%
C=C(C(=O)c1ccccc1)C(NC(C)(C)C)c1ccccc1 (stereo not given),31.9%,67.9%,98.6%,47.5%,26.9%,-83.9% (active),43.2%,23.1%,-77% (active),20.6%
O=[N+]([O-])c1cccc(-c2ncc(-c3ccc(Cl)cc3Cl)[nH]2)c1,104%,80%,131%,45.8%,84.1%,-14% (active),94.4%,66.8%,89.4%,40%
CN1CC[C@@H](c2c(O)cc(O)c3c(=O)cc(-c4ccccc4Cl)oc23)[C@@H](O)C1,-13.3% (active),11.8%,4.68% (active),12.1%,5.19% (active),-42.6% (active),14.2%,13%,-51% (active),1.56% (active)
Cc1ccc(NC(=O)Nc2cccnc2)cc1NC(=O)Nc1cccnc1,88.4%,95.3%,100%,117%,85.9%,-37.3% (active),30.8%,94.8%,118%,98.2%
O=C(Nc1nc2ccccc2s1)Nc1ccc([N+](=O)[O-])cc1Cl,36.9%,103%,33.3%,110%,32.6%,-22.6% (active),-53.1% (active),-23.5% (active),111%,87%
O=C(O)CN1C(=O)c2cccc3cccc(c23)C1=O,101%,96.5%,102%,97.4%,110%,94.1%,95.4%,91.7%,105%,117%
Cc1cc(C)c(CCc2cc(C)c(C)cc2C)cc1C,98%,92.3%,112%,117%,110%,95.5%,99.9%,108%,118%,107%
COc1cc(-c2nc(-c3nnc(-c4ccc(F)c(Cl)c4)o3)c3ccccn23)cc(OC)c1OC,70.1%,15.3%,54.5%,-65.6% (active),7.43% (active),5.92% (active),23.7%,45.5%,43.7%,41%
COc1ccc(/C=C/C(C)=N/OCC(=O)O)cc1,103%,99.6%,106%,105%,108%,92.8%,102%,98.1%,98.9%,104%
c1ccc([I+]c2ccccc2)cc1,55.6%,65.5%,72.8%,53.3%,86.5%,64.7%,48.7%,61%,55%,90%
Nc1nccc(Nc2ccccc2)n1,101%,91.7%,115%,102%,109%,135%,99.1%,96.4%,114%,109%
CCOCC(=O)C(C#N)c1ccc(Cl)c(Cl)c1 (stereo not given),106%,88.8%,102%,90.9%,107%,94.4%,101%,101%,115%,113%
CCCCCCN1C(=O)C2=C(c3ccc(Cl)cc3)Nc3c(c(C)nn3-c3ccccc3)C2c2ccccc21 (stereo not given),98.6%,77.5%,90.5%,96.8%,106%,80.7%,85.2%,89%,106%,104%
COc1ccc(-c2nc3ccccn3c2-c2nnc(-c3cc(OC)c(OC)c(OC)c3)o2)cc1,72.5%,60.3%,57.3%,37.1%,21.6%,44.8%,60.9%,60.3%,53.3%,66.4%
CCC(=O)N1C/C(=C/c2ccc(Cl)cc2)C(=O)/C(=C/c2ccc(Cl)cc2)C1,-25.6% (active),-53.9% (active),-16.6% (active),-53% (active),-13.8% (active),-58.7% (active),-26.7% (active),-69% (active),-76.5% (active),-41.6% (active)
O=C(Nc1cccc(-n2cc(-c3ccncc3)c(-c3ccc(O)c(Cl)c3)n2)c1)Nc1cccc(C(F)(F)F)c1,-5.75% (active),57.5%,-10.3% (active),-3.45% (active),-4.53% (active),-6.25% (active),-6.05% (active),14.9%,22.7%,12.8%
CCCCOC(=O)Oc1ccc(C(=O)Oc2ccc(OCC)cc2)cc1,99.9%,92.7%,98.6%,113%,106%,82.7%,85.6%,96.7%,118%,97.7%
CC(C)=CCc1ccc(O)c(=O)cc1C(C)C,12.9%,4.5% (active),10.5%,14.6%,5.04% (active),28.5%,9.13% (active),6.68% (active),26.7%,28.5%
